The values below come from PubChem BioAssay (NCI).

Compounds without any hit were thinned out: in the full panel of roughly 83,000, 20% have a hit.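 Cell lines were cultured in 96-well plates, exposed to a single compound concentration, and assessed for percent growth 48 hours later.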 Unmarked numbers belong to inactive results. Active and inactive are the calls of the source. Rule for the calls: active = growth percent below 10; inactive = the rest.

One assay has as its system NCI-H522 lung. In words: NCI-60 one-dose screen, 48 h (100 = growth as untreated, 0 = no growth, -100 = all killed). To be noted: 10 µM unless noted.
Consider `COc1cc(/C=C2\COc3ccc(-c4ccccc4)cc3C2=O)cc(OC)c1`, for which the growth is 39.2%. Still for that read-out and setting: with `Cc1c(C(=O)NCCC(=O)NO)sc2ncnc(Nc3ccc(NC(=O)Nc4cccc(C(F)(F)F)c4)cc3)c12` the figure was 94.4%; with `Cc1cc(C)c(S(=O)(=O)Oc2ccccc2[N+](=O)[O-])c(C)c1`, -12.5% (active); with `CCCC/C=N/NC(=S)NCc1ccccc1`, 94.6%.

As to `O=C(Nc1ccc(-c2ccc3c(c2)NC(=O)/C3=C\c2ccc[nH]2)cc1)NC1CC1`, the growth is 89.6%. On to `NCCCCCCNc1cc(-c2cccc(OC(F)(F)F)c2)nc2ccc(N3CCCC3)cc12`, for which the growth was -44.5% (active).

The test system of the next assay is A549/ATCC NSCLC. The assay is described as above. To be noted: 10 µM unless noted.
As for `O=S(=O)(Nc1ccc(-n2cnc3cc(-c4ccc(O)cc4)ccc32)cc1)c1ccccc1`, the growth was 77.2%. With `O=S(=O)(NCCNc1nccc(-c2c(-c3cccc(O)c3)nc3occn23)n1)c1ccc(Cl)cc1`, the growth was 101%. Take `COc1cc(C2=NN(C(C)=O)C(c3cc(OC)c(OC)c(OC)c3)C2)ccc1O` (stereo not given): the growth was 21.7%. The same measure, in the same setting: with `N/C(=N\C(N)=N\c1nc2ccccc2s1)c1cccc(Cl)c1` the figure was 9.74% (active); with `C=C(C)[C@@H]1CC[C@]2(C(=O)N3CCN(C)CC3)CC[C@]3(C)[C@H](CC[C@@H]4[C@@]5(C)CC[C@H](OCCC#N)C(C)(C)[C@@H]5CC[C@]43C)[C@@H]12`, 80%.

`O=C(/C=C(O)/C=C/c1ccc(SC(F)(F)F)cc1)/C=C/c1ccc(SC(F)(F)F)cc1`: the growth was 95.4%. Take `COc1cc(/C(C)=C(\c2ccc(Cl)cc2)c2ccc(OCCN(C)C)cc2)ccc1F`: the growth was 63.4%. The same measure, in the same setting: with `COc1cc2oc(-c3cccc(C(=O)Nc4ccc(Cl)cc4)c3)cc(=O)c2c(O)c1OC` the figure was 47.5%. For `COc1ccc2nc(-c3ccc(-c4noc(-c5cc(OC)c(OC)c(OC)c5)n4)cc3)[nH]c2c1`, the growth was 45.8%.

Consider `COC1=CC(=O)c2ccccc2C1=O`, for which the growth is 97.4%. Still for that read-out and setting: to `CC(=O)Nc1cccc(-c2ccc3c(c2)NC(=O)/C3=C\c2ccc[nH]2)c1` belongs 40.4%; to `COc1c(Cl)c2c(c(OC)c1OC)-c1ccc(SC)c(=O)cc1[C@@H](NC(=O)OCC(F)(F)F)CC2`, 22.2%; to `COc1cc(/C=N/NC(=O)c2cnn3c2NC(c2ccccc2)C3)ccc1Oc1ccccc1` (stereo not given), 25.5%. Take `COc1cc(C(=O)Nc2cc3c(cc2Oc2cc(C)cc(C)c2)C(=O)N(C)[C@@H](CC(=O)N(C)O)C(=O)N3)c(Br)c(OC)c1OC`: the growth is -4.48% (active).

For `COc1cc2cc(CN3CCN(c4nccc(-c5ccc6ccccc6c5)n4)CC3)c(=O)[nH]c2cc1OC`, the growth was 2.34% (active). For `N#C/C(=C\c1c(-c2ccccc2)[nH]c2ccccc12)C(=O)c1ccc(Cl)cc1`, the growth is 48.8%. Same read-out and setting: with `NS(=O)(=O)c1ccc(CCn2c(SCC(=O)c3ccc(Cl)cc3)nc3ccccc3c2=O)cc1` the figure was 103%; with `CC(C)(C)c1ccc(NS(=O)(=O)c2ccc3nc(NC(=O)c4cnccn4)[nH]c3c2)cc1`, 38.8%.

Regarding `CCCCCN1C=C/C(=C\C(=O)N(C)c2ccc(OC(F)(F)F)cc2)c2ccccc21`, the growth was 91.3%. In the case of `CCc1c2c(nc3ccc(OCc4ccc(B(O)O)cc4)cc13)-c1cc3c(c(=O)n1C2)COC(=O)[C@]3(O)CC`, the growth is 7.22% (active). On the same count and under the same terms, to `COc1cccc(C(=O)NNc2nc(Cl)nc(N3CCN(C(c4ccccc4)c4ccccc4)CC3)n2)c1` belongs 101%; to `COc1cccc(/C=N/NC(=O)c2cnn3c2NC(c2ccccc2)C3)c1Oc1ccccc1` (stereo not given), 73%; to `COc1ccc(/C=C/C(=O)Nc2cc(/C=C\c3cc(OC)c(OC)c(OC)c3)cc(OC)c2OC)cc1OC`, 40%. The same measure, in the same setting: with `COc1cc2oc(-c3cccc(C(=O)Nc4ccc5c(c4)OCO5)c3)cc(=O)c2c(O)c1OC` the figure was 74.9%; with `Nc1c(S(=O)(=O)O)cc2c3c(cccc13)C(=O)OC2=O`, 116%.

As for `O=C1Nc2ccccc2/C1=C\c1c(-c2ccccc2)nc2ccccn12`, the growth was 47.1%. As for `COc1ccc(-c2[nH][nH]c(=O)c2-c2nc3ccccc3s2)cc1`, the growth is 107%. The same measure, in the same setting: with `Cc1ccc(-c2csc(NC(=O)CSc3nc(-c4ccccc4)cc(=O)[nH]3)n2)cc1` the figure was 91.7%; with `Oc1cccc(CCc2ccc(Oc3cc(CCc4cccc(O)c4)cc(O)c3O)cc2)c1`, 83%.
